# Screen size: about 5,500 compounds; about 2,000 (36%) were called active. Roughly 18% stayed inconclusive and do not appear here. This is one part of the list. Unmarked numbers belong to inactive results. Cut-off read from the data, not from the text of the source: active = normalized growth mostly below about 0.91 (no sharp cut-off); inconclusive = no clear call, values can overlap the other calls; inactive = mostly above about 0.92.
# Assay: chemical genetic growth profiling, strain panel (AID 1159580);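 note: tested at 20 µM; growth read once vehicle control cultures reached saturation at 30 °C; 1 = growth at the plate median or of vehicle wells; lower values mean less growth of the strain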
# Settings: growth OD
compound,measurement,setting,value
COc1cc(O)c(C(=O)/C=C/c2ccccc2)c(OC)c1,normalized growth,"S. cerevisiae deletion strains, locus YJL168C, strain set2, hits give low values",0.943
same,normalized growth,"S. cerevisiae deletion strains, locus YJL187C, strain SWE1 (second series), hits give low values",0.866 (active)
same,normalized growth,"S. cerevisiae deletion strains, locus YKL009W, strain mrt4, hits give low values",0.89
same,normalized growth,"S. cerevisiae deletion strains, locus YKL068W, hits give low values",0.934 (active)
same,normalized growth,"S. cerevisiae deletion strains, locus YKL085W, strain MDH1 (second series), hits give low values",0.952
same,normalized growth,"S. cerevisiae deletion strains, locus YKL085W, strain MDH1, hits give low values",0.952
same,normalized growth,"S. cerevisiae deletion strains, locus YKL160W, strain elf1, hits give low values",0.852 (active)
same,normalized growth,"S. cerevisiae deletion strains, locus YKL190W, strain CNB1, hits give low values",0.953
same,normalized growth,"S. cerevisiae deletion strains, locus YKR001C, strain vps1, hits give low values",0.642 (active)
same,normalized growth,"S. cerevisiae deletion strains, locus YKR026C, strain gcn3, hits give low values",0.95
same,normalized growth,"S. cerevisiae deletion strains, locus YKR091W, strain srl3, hits give low values",0.942
same,normalized growth,"S. cerevisiae deletion strains, locus YLL001W, strain dnm1, hits give low values",0.899 (active)
same,normalized growth,"S. cerevisiae deletion strains, locus YLL026W, hits give low values",0.937
same,normalized growth,"S. cerevisiae deletion strains, locus YLL041C, strain sdh2, hits give low values",0.943
same,normalized growth,"S. cerevisiae deletion strains, locus YLR027C, strain aat2, hits give low values",0.859 (active)
same,normalized growth,"S. cerevisiae deletion strains, locus YLR039C, strain RIC1, hits give low values",0.674 (active)
same,normalized growth,"S. cerevisiae deletion strains, locus YLR058C, strain SHM2, hits give low values",0.848 (active)
same,normalized growth,"S. cerevisiae deletion strains, locus YLR102C, strain apc9, hits give low values",0.922 (active)
same,normalized growth,"S. cerevisiae deletion strains, locus YLR221C, strain rsa3, hits give low values",0.844 (active)
same,normalized growth,"S. cerevisiae deletion strains, locus YLR258W, strain gsy2, hits give low values",0.907 (active)
same,normalized growth,"S. cerevisiae deletion strains, locus YLR262C, strain YPT6 (second series), hits give low values",0.774 (active)
same,normalized growth,"S. cerevisiae deletion strains, locus YLR262C, strain YPT6, hits give low values",0.708
same,normalized growth,"S. cerevisiae deletion strains, locus YLR268W, strain sec22, hits give low values",0.804 (active)
same,normalized growth,"S. cerevisiae deletion strains, locus YLR320W, strain mms22, hits give low values",0.748 (active)
same,normalized growth,"S. cerevisiae deletion strains, locus YLR342W, strain FKS1 (second series), hits give low values",0.876
same,normalized growth,"S. cerevisiae deletion strains, locus YLR342W, strain FKS1, hits give low values",0.93
same,normalized growth,"S. cerevisiae deletion strains, locus YLR357W, strain rsc2, hits give low values",1.01
same,normalized growth,"S. cerevisiae deletion strains, locus YLR370C, strain arc18, hits give low values",0.943
same,normalized growth,"S. cerevisiae deletion strains, locus YLR371W, strain rom2, hits give low values",0.8 (active)
same,normalized growth,"S. cerevisiae deletion strains, locus YLR384C, strain iki3, hits give low values",0.947
same,normalized growth,"S. cerevisiae deletion strains, locus YLR418C, strain cdc73, hits give low values",0.41 (active)
same,normalized growth,"S. cerevisiae deletion strains, locus YML016C, strain PPZ1, hits give low values",0.931
same,normalized growth,"S. cerevisiae deletion strains, locus YML032C, strain rad52, hits give low values",0.826 (active)
same,normalized growth,"S. cerevisiae deletion strains, locus YML120C, strain ndi1, hits give low values",0.866 (active)
same,normalized growth,"S. cerevisiae deletion strains, locus YML124C, strain tub3, hits give low values",0.923 (active)
same,normalized growth,"S. cerevisiae deletion strains, locus YMR058W, strain fet3, hits give low values",0.918
same,normalized growth,"S. cerevisiae deletion strains, locus YMR078C, strain ctf18, hits give low values",0.898 (active)
same,normalized growth,"S. cerevisiae deletion strains, locus YMR125W, strain sto1, hits give low values",0.893
same,normalized growth,"S. cerevisiae deletion strains, locus YMR129W, hits give low values",0.937
same,normalized growth,"S. cerevisiae deletion strains, locus YMR205C, strain PFK2, hits give low values",0.805 (active)
same,normalized growth,"S. cerevisiae deletion strains, locus YMR223W, strain ubp8, hits give low values",0.87 (active)
same,normalized growth,"S. cerevisiae deletion strains, locus YMR231W, strain pep5, hits give low values",0.967
same,normalized growth,"S. cerevisiae deletion strains, locus YMR307W, strain GAS1, hits give low values",0.502 (active)
same,normalized growth,"S. cerevisiae deletion strains, locus YNL067W, strain RPL9B, hits give low values",0.925
same,normalized growth,"S. cerevisiae deletion strains, locus YNL071W, strain lat1, hits give low values",0.503 (active)
same,normalized growth,"S. cerevisiae deletion strains, locus YNL128W, strain TEP1, hits give low values",0.95
same,normalized growth,"S. cerevisiae deletion strains, locus YNL209W, strain ssb2, hits give low values",0.95
same,normalized growth,"S. cerevisiae deletion strains, locus YNL233W, strain BNI4, hits give low values",0.766 (active)
same,normalized growth,"S. cerevisiae deletion strains, locus YNL248C, strain rpa49, hits give low values",0.951
same,normalized growth,"S. cerevisiae deletion strains, locus YNL250W, strain rad50, hits give low values",0.979
same,normalized growth,"S. cerevisiae deletion strains, locus YNL271C, strain bni1, hits give low values",0.953
same,normalized growth,"S. cerevisiae deletion strains, locus YNL298W, strain CLA4, hits give low values",0.879 (active)
same,normalized growth,"S. cerevisiae deletion strains, locus YNL307C, strain MCK1, hits give low values",0.301 (active)
same,normalized growth,"S. cerevisiae deletion strains, locus YNL322C, strain KRE1 (second series), hits give low values",0.947
same,normalized growth,"S. cerevisiae deletion strains, locus YNL322C, strain KRE1, hits give low values",0.948
same,normalized growth,"S. cerevisiae deletion strains, locus YNR049C, strain mso1, hits give low values",0.964
same,normalized growth,"S. cerevisiae deletion strains, locus YNR052C, strain pop2, hits give low values",0.946
same,normalized growth,"S. cerevisiae deletion strains, locus YOL006C, strain TOP1, hits give low values",0.733
same,normalized growth,"S. cerevisiae deletion strains, locus YOL012C, strain htz1",1.12
same,normalized growth,"S. cerevisiae deletion strains, locus YOL147C, strain pex11, hits give low values",0.739 (active)
same,normalized growth,"S. cerevisiae deletion strains, locus YOR001W, strain rrp6, hits give low values",0.894
same,normalized growth,"S. cerevisiae deletion strains, locus YOR061W, strain CKA2, hits give low values",0.957
same,normalized growth,"S. cerevisiae deletion strains, locus YOR069W, strain VPS5, hits give low values",0.94
same,normalized growth,"S. cerevisiae deletion strains, locus YOR070C, strain gyp1, hits give low values",0.897 (active)
same,normalized growth,"S. cerevisiae deletion strains, locus YOR080W, strain dia2, hits give low values",0.966
same,normalized growth,"S. cerevisiae deletion strains, locus YOR083W, strain WHI5, hits give low values",0.852 (active)
same,normalized growth,"S. cerevisiae deletion strains, locus YOR106W, strain vam3, hits give low values",0.802 (active)
same,normalized growth,"S. cerevisiae deletion strains, locus YOR136W, strain idh2, hits give low values",0.907 (active)
same,normalized growth,"S. cerevisiae deletion strains, locus YOR144C, strain elg1, hits give low values",0.878 (active)
same,normalized growth,"S. cerevisiae deletion strains, locus YOR184W, strain ser1, hits give low values",0.602 (active)
same,normalized growth,"S. cerevisiae deletion strains, locus YOR265W, strain rbl2, hits give low values",0.903 (active)
same,normalized growth,"S. cerevisiae deletion strains, locus YOR270C, strain vph1, hits give low values",0.811
same,normalized growth,"S. cerevisiae deletion strains, locus YOR290C, strain snf2, hits give low values",0.853 (active)
same,normalized growth,"S. cerevisiae deletion strains, locus YOR316C, strain cot1, hits give low values",0.931
same,normalized growth,"S. cerevisiae deletion strains, locus YPL051W, strain arl3, hits give low values",0.82 (active)
same,normalized growth,"S. cerevisiae deletion strains, locus YPL078C, strain atp4, hits give low values",0.864 (active)
same,normalized growth,"S. cerevisiae deletion strains, locus YPL106C, strain sse1, hits give low values",0.772 (active)
same,normalized growth,"S. cerevisiae deletion strains, locus YPL240C, strain hsp82, hits give low values",0.919 (active)
same,normalized growth,"S. cerevisiae deletion strains, locus YPR119W, strain clb2, hits give low values",0.921 (active)
same,normalized growth,"S. cerevisiae deletion strains, locus YPR141C, strain kar3, hits give low values",0.96
same,normalized growth,"S. cerevisiae deletion strains, locus YPR163C, strain tif3, hits give low values",0.605 (active)
same,normalized growth,"S. cerevisiae deletion strains, locus YPR167C, strain met16, hits give low values",0.869 (active)
same,normalized growth,"S. cerevisiae deletion strains, strain wtn01, hits give low values",0.816 (active)
same,normalized growth,"S. cerevisiae strains, strain wild type, hits give low values",0.905
